Source: PubChem BioAssay AID1159580 (chemical genetic matrix, 2015)
Several values for one entry are separate records, joined by “and”; a condition that tells them apart may be missing. Equal values may be shown once. Among all 5,500 compounds or so, about 2,000 (36%) were called active. About 18% were inconclusive and are not listed. Rule as the data show it: active = normalized growth mostly below about 0.91 (no sharp cut-off); inconclusive = no clear call, values can overlap the other calls; inactive = mostly above about 0.92. The list shows a part of the results.

Assay: chemical genetic growth profiling, strain panel (AID 1159580);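 also: tested at 20 µM; growth read once vehicle control cultures reached saturation at 30 °C; 1 = growth at the plate median or of vehicle wells; lower values mean less growth of the strain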
Details: S. cerevisiae deletion strains, growth OD

Measured: normalized growth

CC1=CC(=O)CC(C)(C)C1(O)/C=C/C(C)=C\C(=O)O (stereo not given)
inactive: locus YAL013W, strain DEP1, active compounds read low 0.986 | locus YAL021C, strain ccr4, active compounds read low 0.996 | locus YAL026C, strain drs2, active compounds read low 1.03 | locus YAL030W, strain snc1, active compounds read low 1.02 | locus YBL061C, strain skt5, active compounds read low 1.02 | locus YBR009C, strain hhf1, active compounds read low 1.01 | locus YBR021W, strain FUR4, active compounds read low 1.02 | locus YBR023C, strain chs3, active compounds read low 1.03 | locus YBR171W, strain sec66, active compounds read low 1.02 | locus YBR229C, strain ROT2, active compounds read low 0.948 | locus YBR231C, strain swc5, active compounds read low 1.03 | locus YBR279W, strain paf1, active compounds read low 1.01 | locus YCL011C, strain gbp2, active compounds read low 1.02 | locus YCL016C, strain dcc1, active compounds read low 1.01 | locus YCL029C, strain bik1, active compounds read low 0.973 | locus YCL069W, strain vba3, active compounds read low 1.01 | locus YCR088W, strain abp1, active compounds read low 1.03 | locus YDL005C, strain med2, active compounds read low 1.03 | locus YDL035C, strain GPR1, active compounds read low 0.981 | locus YDL040C, strain nat1, active compounds read low 1.02 | locus YDL074C, strain BRE1, active compounds read low 0.985 | locus YDL101C, strain DUN1, active compounds read low 0.987 | locus YDL134C, strain PPH21, active compounds read low 0.984 | locus YDL185W, strain tfp1, active compounds read low 0.953 | locus YDL192W, strain arf1, active compounds read low 0.983 | locus YDR001C, strain nth1, active compounds read low 1.03 | locus YDR069C, strain doa4, active compounds read low 1.04 | locus YDR101C, strain arx1, active compounds read low 1.01 | locus YDR137W, strain rgp1, active compounds read low 1.01 | locus YDR150W, strain NUM1, active compounds read low 0.979 | locus YDR159W, strain sac3, active compounds read low 1.03 | locus YDR162C, strain NBP2, active compounds read low 0.979 | locus YDR195W, strain ref2 1.03 | locus YDR297W, strain sur2, active compounds read low 1.03 | locus YDR318W, strain mcm21, active compounds read low 0.979 | locus YDR334W, strain swr1, active compounds read low 1.02 | locus YDR335W, strain msn5, active compounds read low 1.03 | locus YDR388W, active compounds read low 0.985 | locus YDR392W, strain spt3, active compounds read low 1.01 | locus YDR502C, strain sam2, active compounds read low 0.993 | locus YEL003W, strain gim4, active compounds read low 1.02 | locus YEL037C, strain rad23, active compounds read low 1.02 | locus YEL061C, strain CIN8 (second series), active compounds read low 1.03 | locus YEL061C, strain CIN8, active compounds read low 0.986 | locus YER015W, strain faa2, active compounds read low 1.02 | locus YER016W, strain bim1, active compounds read low 1.01 | locus YER110C, active compounds read low 0.96 | locus YER111C, strain swi4, active compounds read low 1.02 | locus YER155C, strain BEM2 (second series), active compounds read low 1.05 | locus YER155C, strain BEM2, active compounds read low 0.995 | locus YER167W, strain BCK2, active compounds read low 0.988 | locus YFR010W, strain ubp6, active compounds read low 1.04 | locus YGL078C, strain dbp3, active compounds read low 0.987 | locus YGL086W, strain mad1, active compounds read low 1 | locus YGL167C, strain pmr1, active compounds read low 1.01 | locus YGL173C, strain kem1, active compounds read low 1.01 | locus YGL227W, strain vid30, active compounds read low 1.03 | locus YGL240W, strain doc1, active compounds read low 1.03 | locus YGL248W, strain PDE1, active compounds read low 0.977 | locus YGL253W, strain hxk2, active compounds read low 1.03 | locus YGR078C, strain PAC10, active compounds read low 0.983 | locus YGR135W, strain pre9, active compounds read low 0.976 | locus YGR252W, strain gcn5, active compounds read low 0.976 | locus YHR013C, strain ard1, active compounds read low 1.03 | locus YHR027C, strain rpn1, active compounds read low 1.02 | locus YHR030C, strain SLT2, active compounds read low 0.988 and 1.01 | locus YHR079C, strain IRE1 (second series), active compounds read low 0.974 | locus YHR079C, strain IRE1, active compounds read low 0.974 | locus YHR094C, strain hxt1, active compounds read low 0.966 | locus YHR129C, strain ARP1, active compounds read low 0.989 | locus YHR142W, strain chs7, active compounds read low 1.02 | locus YHR200W, strain rpn10, active compounds read low 0.984 | locus YIL066C, strain RNR3, active compounds read low 0.976 | locus YIL073C, strain SPO22, active compounds read low 0.896 | locus YIL125W, strain kgd1, active compounds read low 0.982 | locus YIR030C, strain dcg1, active compounds read low 0.983 | locus YJL092W, strain hpr5, active compounds read low 1.02 | locus YJL095W, strain BCK1 (second series), active compounds read low 1.02 | locus YJL095W, strain BCK1, active compounds read low 0.989 and 1.04 | locus YJL115W, strain asf1, active compounds read low 1.03 | locus YJL129C, strain trk1, active compounds read low 1.08 | locus YJL134W, strain LCB3, active compounds read low 0.973 | locus YJL154C, strain vps35, active compounds read low 1.02 | locus YJL164C, strain tpk1, active compounds read low 1.01 | locus YJL166W, strain qcr8, active compounds read low 1.04 | locus YJL168C, strain set2, active compounds read low 0.982 | locus YJL187C, strain SWE1 (second series), active compounds read low 0.972 | locus YJR043C, strain POL32, active compounds read low 0.978 | locus YJR066W, strain TOR1, active compounds read low 0.929 | locus YJR075W, strain HOC1, active compounds read low 0.985 | locus YKL009W, strain mrt4, active compounds read low 0.966 | locus YKL068W, active compounds read low 0.973 | locus YKL085W, strain MDH1 (second series), active compounds read low 0.983 | locus YKL085W, strain MDH1, active compounds read low 0.983 | locus YKL160W, strain elf1, active compounds read low 1.03 | locus YKR001C, strain vps1, active compounds read low 0.975 | locus YKR026C, strain gcn3, active compounds read low 1.03 | locus YKR091W, strain srl3, active compounds read low 1.02 | locus YLL001W, strain dnm1, active compounds read low 1.03 | locus YLL026W, active compounds read low 1.02 | locus YLL041C, strain sdh2, active compounds read low 1.02 | locus YLR027C, strain aat2, active compounds read low 1.03 | locus YLR039C, strain RIC1, active compounds read low 0.959 | locus YLR058C, strain SHM2, active compounds read low 0.973 | locus YLR102C, strain apc9, active compounds read low 0.974 | locus YLR113W, strain HOG1, active compounds read low 1.07 | locus YLR221C, strain rsa3, active compounds read low 1.01 | locus YLR258W, strain gsy2, active compounds read low 1.02 | locus YLR262C, strain YPT6 (second series), active compounds read low 1.04 | locus YLR262C, strain YPT6, active compounds read low 0.941 | locus YLR268W, strain sec22, active compounds read low 0.993 | locus YLR320W, strain mms22, active compounds read low 1.02 | locus YLR330W, strain CHS5, active compounds read low 0.992 | locus YLR342W, strain FKS1 (second series), active compounds read low 0.984 | locus YLR342W, strain FKS1, active compounds read low 1.03 | locus YLR357W, strain rsc2, active compounds read low 1.02 | locus YLR370C, strain arc18, active compounds read low 1.03 | locus YLR371W, strain rom2, active compounds read low 0.952 | locus YLR384C, strain iki3, active compounds read low 1.02 | locus YLR418C, strain cdc73, active compounds read low 0.93 | locus YML016C, strain PPZ1, active compounds read low 0.994 | locus YML032C, strain rad52, active compounds read low 0.97 | locus YML120C, strain ndi1, active compounds read low 1.02 | locus YML124C, strain tub3, active compounds read low 0.976 | locus YMR058W, strain fet3, active compounds read low 1.02 | locus YMR078C, strain ctf18, active compounds read low 0.963 | locus YMR125W, strain sto1, active compounds read low 1.06 | locus YMR129W, active compounds read low 1.03 | locus YMR205C, strain PFK2, active compounds read low 1.02 | locus YMR223W, strain ubp8, active compounds read low 0.941 | locus YMR231W, strain pep5, active compounds read low 1.01 | locus YMR307W, strain GAS1, active compounds read low 1 | locus YNL067W, strain RPL9B, active compounds read low 0.985 | locus YNL071W, strain lat1, active compounds read low 1.03 | locus YNL153C, strain GIM3, active compounds read low 0.987 | locus YNL183C, strain NPR1, active compounds read low 0.99 | locus YNL209W, strain ssb2, active compounds read low 1.02 | locus YNL233W, strain BNI4, active compounds read low 0.997 | locus YNL248C, strain rpa49, active compounds read low 1.02 | locus YNL250W, strain rad50, active compounds read low 0.964 | locus YNL271C, strain bni1, active compounds read low 0.978 | locus YNL298W, strain CLA4, active compounds read low 0.983 | locus YNL307C, strain MCK1, active compounds read low 0.973 | locus YNL322C, strain KRE1 (second series), active compounds read low 1.02 | locus YNL322C, strain KRE1, active compounds read low 0.987 | locus YNR049C, strain mso1, active compounds read low 1.02 | locus YNR052C, strain pop2, active compounds read low 0.989 | locus YOL012C, strain htz1 0.831 | locus YOL147C, strain pex11, active compounds read low 0.971 | locus YOR001W, strain rrp6, active compounds read low 1.01 | locus YOR061W, strain CKA2, active compounds read low 0.951 | locus YOR069W, strain VPS5, active compounds read low 0.992 | locus YOR070C, strain gyp1, active compounds read low 1.01 | locus YOR080W, strain dia2, active compounds read low 1.02 | locus YOR083W, strain WHI5, active compounds read low 1.02 | locus YOR106W, strain vam3, active compounds read low 1.04 | locus YOR136W, strain idh2, active compounds read low 0.977 | locus YOR144C, strain elg1, active compounds read low 0.97 | locus YOR184W, strain ser1, active compounds read low 0.98 | locus YOR231W, strain MKK1, active compounds read low 0.998 | locus YOR265W, strain rbl2, active compounds read low 1.03 | locus YOR270C, strain vph1, active compounds read low 1.08 | locus YOR290C, strain snf2, active compounds read low 1.02 | locus YOR316C, strain cot1, active compounds read low 0.971 | locus YPL051W, strain arl3, active compounds read low 1.03 | locus YPL055C, strain LGE1, active compounds read low 0.979 | locus YPL078C, strain atp4, active compounds read low 1.03 | locus YPL106C, strain sse1, active compounds read low 1.02 | locus YPL240C, strain hsp82, active compounds read low 1.04 | locus YPL256C, strain CLN2, active compounds read low 1.01 | locus YPR119W, strain clb2, active compounds read low 0.968 | locus YPR141C, strain kar3, active compounds read low 0.954 | locus YPR163C, strain tif3, active compounds read low 0.967 | locus YPR167C, strain met16, active compounds read low 0.958 | strain wtn01, active compounds read low 1.03
